Measured values as given in PubChem BioAssay (NCATS).
Results filed as inconclusive are left out. Where a call stands in place of a potency, no number is given. Values without a mark were called inactive. Activity calls are given as the source filed them. Calls come from the whole dose curve; as a rule, active = well fitted curve in the direction sought with a large enough effect; inconclusive = small, poorly fitted or top-dose-only effect, or another doubt; inactive = no such curve, though single readings can be large; an effect the other way counts as inactive or inconclusive.

Columns and labels:
[1] = qHTS of pediatric cancer cell lines to identify multiple opportunities for drug repurposing: Primary screen for TC32 cells (AID 1347089); note: nearly all actives have a fitted effect of over 60% in size; note: potency is the fitted concentration of half-maximal effect
Summary of the method: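 Luminescent ATP read-out (CellTiter-Glo) of metabolically active TC32 cells after 48 h exposure. Concentration-response curves came from 11-point (MIPE, 0.78 nM–46 µM) or 8-point (NPC, 0.59 nM–46 µM) primary titrations; follow-up used 11 points.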

[2] = qHTS of pediatric cancer cell lines to identify multiple opportunities for drug repurposing: Primary screen for DAOY cells (AID 1347090); note: nearly all actives have a fitted effect of over 55% in size; note: potency is the fitted concentration of half-maximal effect
Summary of the method: (§1)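 Eight- or eleven-point concentration series, 48 h treatment at 37 degrees C in growth media; readout CellTiter-Glo luminescence. Potency and efficacy were taken from the concentration-response curves.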

[3] = qHTS of pediatric cancer cell lines to identify multiple opportunities for drug repurposing: Primary screen for SJ-GBM2 cells (AID 1347091); note: potency is the fitted concentration of half-maximal effect
Summary of the method: as §1

[4] = qHTS of pediatric cancer cell lines to identify multiple opportunities for drug repurposing: Primary screen for A673 cells (AID 1347092); note: nearly all actives have a fitted effect of over 45% in size; note: potency is the fitted concentration of half-maximal effect
Summary of the method: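 Cell viability of A673 measured by CellTiter-Glo ATP luminescence after 48 hours compound exposure. Dilution series spanned 0.78 nM to 46 µM (MIPE, 11-point) or 0.59 nM to 46 µM (NPC, 8-point); bortezomib 2.3 uM positive control.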

[5] = qHTS of pediatric cancer cell lines to identify multiple opportunities for drug repurposing: Primary screen for SK-N-MC cells (AID 1347093); note: potency is the fitted concentration of half-maximal effect
Summary of the method: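 Metabolically active cells were quantified by ATP-dependent luminescence (CellTiter-Glo, 15 min at room temperature) following 48 h treatment. Cells had been plated at 500-1,000 per well and settled for 5 h beforehand.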

[6] = qHTS of pediatric cancer cell lines to identify multiple opportunities for drug repurposing: Primary screen for BT-37 cells (AID 1347094); note: potency is the fitted concentration of half-maximal effect
Summary of the method: (§2)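 Following a 5-hour attachment period, cells at 500-1,000/well received compounds and were cultured for 48 hours. CellTiter-Glo was added and luminescence read to estimate viable, metabolically active cells.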

[7] = qHTS of pediatric cancer cell lines to identify multiple opportunities for drug repurposing: Primary screen for NB-EBc1 cells (AID 1347095); note: potency is the fitted concentration of half-maximal effect
Summary of the method: as §2

[8] = qHTS of pediatric cancer cell lines to identify multiple opportunities for drug repurposing: Primary screen for U-2 OS cells (AID 1347096); note: nearly all actives have a fitted effect of over 50% in size; note: potency is the fitted concentration of half-maximal effect
Summary of the method: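 Cells (500-1,000/well) in growth media were settled 5 h at 37 degrees C, then given compounds for 48 h. Viability was read as CellTiter-Glo luminescence. Primary runs used MIPE at 11 points (0.78 nM-46 µM) and NPC at 8 points (0.59 nM-46 µM); follow-ups used 11 points.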

[9] = qHTS of pediatric cancer cell lines to identify multiple opportunities for drug repurposing: Primary screen for Saos-2 cells (AID 1347097); note: nearly all actives have a fitted effect of over 40% in size; note: potency is the fitted concentration of half-maximal effect
Summary of the method: as §2

[10] = NS1 protein of Zika virus - qHTS assay to identify small molecule inhibitors in human HEK 293 cells (AID 1347053); note: series mostly up to about 46 µM; nearly all actives have a fitted effect of over 55% in size
Summary of the method: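 In this cell-based screen, HEK 293 cultures received compound for one hour before Zika MR766 at MOI = 0.5. NS1 was quantified 24 hours later by TR-FRET, normalized to virus-free wells and infected wells.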

| SMILES | Potency [1] | Potency [2] | Potency [3] | Potency [4] | Potency [5] | Potency [6] | Potency [7] | Potency [8] | Potency [9] | Potency [10] |
| --- | --- | --- | --- | --- | --- | --- | --- | --- | --- | --- |
| CC(=O)OCC(=O)[C@@]1(O)CC[C@H]2[C@@H]3CCC4=CC(=O)C=C[C@]4(C)[C@@H]3[C@@H](O)C[C@@]21C | inactive | inactive | inactive | inactive | inactive | inactive | inactive | inactive | inactive |  |
| CO[C@H]1/C=C\O[C@@]2(C)Oc3c(C)c(O)c4c(O)c(c(C=NN5CCN(C6CCCC6)CC5)c(O)c4c3C2=O)NC(=O)C(C)=CC=C[C@H](C)[C@H](O)[C@@H](C)[C@@H](O)[C@@H](C)[C@H](OC(C)=O)[C@H]1C | 0.523 µM (active) | 0.296 µM (active) | inactive | 0.0296 µM (active) | 0.0059 µM (active) | 0.001 µM (active) | 0.001 µM (active) | 2.35 µM (active) | 0.0935 µM (active) |  |
| CCc1cc(-c2n[nH]c(C)c2-c2ccc3c(c2)OCCO3)c(O)cc1O |  |  | 6.62 µM (active) | 7.43 µM (active) | 10.5 µM (active) |  | 4.69 µM (active) | 11.8 µM (active) | 14.8 µM (active) | inactive |
| CN(C)S(=O)(=O)c1ccc2c(c1)C(=Cc1cc3c([nH]1)CCCC3)C(=O)N2 | inactive |  |  |  | 3.72 µM (active) |  |  | inactive |  | inactive |
| CCC(C)SSc1ncc[nH]1 (stereo not drawn) | inactive | 18.7 µM (active) | 20.9 µM (active) | 18.7 µM (active) | 3.72 µM (active) |  | 5.9 µM (active) | inactive | 18.7 µM (active) |  |
| c1ccc(CNc2nc(N3CCOc4ccccc43)nc3c2CCCC3)cc1 |  | inactive | 23.5 µM (active) | inactive |  |  |  | inactive |  | inactive |
| COc1cc([C@@H]2c3cc4c(cc3[C@@H](O[C@@H]3O[C@@H]5CO[C@@H](C)O[C@@H]5[C@H](O)[C@@H]3O)[C@H]3COC(=O)[C@H]23)OCO4)cc(OC)c1O | 1.04 µM (active) | 1.48 µM (active) | 0.59 µM (active) | 1.48 µM (active) | 0.469 µM (active) | 0.485 µM (active) | 0.187 µM (active) |  | 3.32 µM (active) |  |
| O=C(CCCN1CCN(c2ccc(F)cc2)CC1)NC1c2ccccc2CSc2ccccc21 (stereo not drawn) |  | 14.8 µM (active) |  | 11.8 µM (active) | 20.9 µM (active) |  |  |  |  | inactive |
| O=[N+]([O-])c1ccc(Nc2ccccc2-c2ccccc2)c2nonc12 | inactive |  |  |  |  | inactive | 23.5 µM (active) | inactive |  | inactive |
| Cc1cn([C@@H]2C[C@@H](O)[C@H](CO)O2)c(=O)[nH]c1=O |  | inactive | inactive |  |  | inactive | inactive | inactive | inactive | inactive |
| CN1CC(=O)N2C(Cc3c([nH]c4ccccc34)[C@H]2c2ccc3c(c2)OCO3)C1=O (stereo partly drawn) | inactive | inactive | inactive | inactive | inactive | inactive | inactive | inactive |  |  |
| O=c1[nH]nc(OCCCc2ccc(Cl)cc2)c(NCc2cccnc2)c1Br |  |  | 23.5 µM (active) | 9.35 µM (active) | 10.5 µM (active) | 21.7 µM (active) |  | 23.5 µM (active) | 26.4 µM (active) | inactive |
| Cc1ccc2c(c1)c1c(n2CCc2ccc(C)nc2)CCN(C)C1 | inactive | inactive | inactive | inactive |  | inactive | inactive | inactive |  |  |
| C[C@H](CCC(=O)O)[C@H]1CC[C@H]2[C@H]3[C@@H](CC[C@]12C)[C@@]1(C)CC[C@@H](O)C[C@H]1C[C@@H]3O |  | inactive |  |  |  | 27.3 µM (active) | 14.8 µM (active) | inactive | inactive | inactive |
| Oc1cc(O)cc(C=Cc2ccc(O)c(O)c2)c1 |  | inactive | inactive | 18.7 µM (active) | 5.26 µM (active) |  | 4.18 µM (active) | inactive |  |  |
| COc1ccc2nc3cc(Cl)ccc3c(Nc3cc(CN4CCCC4)c(O)c(CN4CCCC4)c3)c2n1 | inactive | inactive |  |  |  |  |  | inactive | inactive |  |
| O=C(c1ccc(C=Cc2n[nH]c3ccccc23)cc1)N1CCNCC1 | 4.66 µM (active) | inactive | 4.18 µM (active) |  | 1.18 µM (active) | inactive | 3.72 µM (active) | inactive |  |  |
| O=c1[nH]c(=O)n([C@H]2C[C@@H](O)[C@@H](CO)O2)cc1C(F)(F)F | 7.39 µM (active) |  |  | 3.72 µM (active) | 3.72 µM (active) | 3.06 µM (active) | 18.7 µM (active) | inactive | inactive |  |
| CC(C)(C)c1nc(-c2cccc(NS(=O)(=O)c3c(F)cccc3F)c2F)c(-c2ccnc(N)n2)s1 |  | 18.7 µM (active) | inactive |  | 0.59 µM (active) | inactive | inactive |  |  |  |
